Source: PubChem (The Scripps Research Institute Molecular Screening Center)
The list is not random: actives were taken first. Their share in the collection is about 4.5%.
FXN GAA850 act = increases GAA850 frataxin promoter reporter activity | HEK293 lucGAA850 FXN promoter luciferase reporter, 24 h; percent of 10 µM SAHA response | 360,000 compounds, 0.56% hits | activation, % at 6 µM | AID 540364;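 active = activation above the average of all compounds screened plus 3 SD, cutoff fixed separately per campaign, cut at about 7.5% in these data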
ssDAF12 agonist = S. stercoralis DAF-12 activation, primary screen; HEK293 ssDAF-12/GRIP1 lit1-tk-luc reporter, luminescence; % of 3 µM dafachronic acid response; 370,000 compounds, 1% hits; AID 652126; activation, % at 6.8 µM;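 active = activation above the mean over all tested compounds plus 3 SD, cut at about 0.9% in these data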
hgDAF-12 ag = activates the H. glycines DAF-12 receptor ligand-binding domain; AID 687014; activation, % at 6.8 µM; HEK293 GAL4-hgDAF12 UAS-luciferase reporter, agonist luminescence; normalized to butyrate control; 370,000 compounds, 1.8% hits;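 active = activation above a cutoff set at the mean of all screened compounds plus 3 SD, cut at about 10% in these data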
DAX1 inh-1 = inhibitors of DAX1 repression of SF-1 activated StAR promoter; inhibition, % at 6.8 µM; HEK293T StAR-luciferase reporter, SF-1/DAX-1 repression relief; 370,000 compounds, 1.1% hits; AID 652010;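 active = inhibition above the mean over all tested compounds plus 3 SD, cut at about 3.6% in these data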;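 note: higher inhibition means more luminescence from relief of DAX-1 repression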
DAX1 inh-2 = NR0B1 (DAX1) inhibition. P51843. 340,000 compounds, 0.99% hits. inhibition, % at 6.75 µM. HEK293 Gal4-DAX1 luciferase reporter, luminescence;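 active = inhibition above the mean over all tested compounds plus 3 SD, cut at about 4.2% in these data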;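 note: inhibition shows as a rise in luminescence from relieved DAX1 repression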
Target sequence (P51843 207-470 limits assumed): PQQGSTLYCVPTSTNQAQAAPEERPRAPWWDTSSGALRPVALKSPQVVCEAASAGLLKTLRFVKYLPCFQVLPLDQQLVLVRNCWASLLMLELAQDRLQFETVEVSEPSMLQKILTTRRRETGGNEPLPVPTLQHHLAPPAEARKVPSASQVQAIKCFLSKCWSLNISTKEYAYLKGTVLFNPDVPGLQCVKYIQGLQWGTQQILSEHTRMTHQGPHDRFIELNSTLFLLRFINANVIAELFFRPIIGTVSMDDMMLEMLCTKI
hcDAF-12 act = activates DAF-12 receptor from parasite H. contortus; HEK293 hcDAF-12 lit1-tk-luc reporter, luminescence; 0% DMSO, 100% Δ7-dafachronic acid; activation, % at 6.8 µM; 370,000 compounds, 1.4% hits;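 active = activation above the mean of all tested compounds plus 3 SD, cut at about 5.5% in these data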
LXR ag = LXR-beta agonism as hcDAF-12 counter-screen; shares compounds with hcDAF-12 act; HEK293 Gal4-LXR tk-luc reporter, luminescence, 24 h; normalized: DMSO 0%, positive control 100%; activation, % at 6.8 µM; 3,400 tested, under 10 active;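 active = mean percent activation of the reporter above a cutoff set as the average over tested compounds plus their standard deviation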
hcDAF12 conf = hcDAF-12 agonism, confirmation assay. shares compounds with hcDAF-12 act. HEK293 hcDAF-12 lit1-tk-luc reporter, luminescence; % of Δ7-dafachronic acid response. activation, % at 6.8 µM. 3,400 compounds, 61% hits;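 active = mean activation across triplicate tests above the threshold derived from the earlier primary screen, cut at about 5.5% in these data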
Large screens that a line does not name were inactive (follow-up assays come after a bar, where shown).

O=C(NC(=S)Nc1ccccc1N1CCCC1)c1ccc(F)cc1	hcDAF-12 act 9.1 | LXR ag inactive | hcDAF12 conf inactive
O=[N+]([O-])c1ccc(NN=Cc2ccccc2)nc1	none
c1ccc(CN=C2NN=C(c3cc4ccccc4o3)CS2)cc1	none
Cc1cc(=O)oc2ccc(OC(=O)CN3C(=O)c4cccc([N+](=O)[O-])c4C3=O)cc12	hcDAF-12 act 8.8 | LXR ag inactive | hcDAF12 conf inactive
COC(=O)c1sccc1NC(=O)c1ccc(C(C)C)cc1	hcDAF-12 act 7.1 | LXR ag inactive | hcDAF12 conf 6.8
O=C(NCCSCc1ccco1)Nc1ccccc1	hcDAF-12 act 9.8 | LXR ag inactive | hcDAF12 conf inactive
CC(C)CN1C(=O)[C@@]2(CC(=O)N(C)C2c2ccccc2)c2cc(-n3cc(CCCC#N)nn3)ccc21 (some centres not stated)	none (no result: FXN GAA850 act, DAX1 inh-2)
CCCC(=O)N1CCC1(C)C(=O)Nc1ccc2scnc2c1 (configuration not stated)	none (no result: ssDAF12 agonist, hgDAF-12 ag, DAX1 inh-1, DAX1 inh-2, hcDAF-12 act)
COc1ccc(Cl)cc1C(=O)O/N=C(\N)c1ccccn1	hcDAF-12 act 7.1 | LXR ag inactive | hcDAF12 conf inactive
COc1ccc(C(=O)OCC(=O)c2ccc[nH]2)c(OC)c1	hcDAF-12 act 6.7 | LXR ag inactive | hcDAF12 conf inactive
Cn1nc(-c2ccc(Cl)cc2)c2cc(C(=O)NCC3CCCO3)sc21 (configuration not stated)	none
Cc1cccn2cc(-c3ccc(S(=O)(=O)N4CCCCC4)cc3)nc12	none
CC(OC(=O)Cc1c[nH]c2ccccc12)C(=O)Nc1ccc(S(N)(=O)=O)cc1 (configuration not stated)	none
Clc1ccccc1-c1ccc(/C=N/Nc2nncc(-c3ccccc3)n2)o1	hcDAF-12 act 10 | LXR ag inactive | hcDAF12 conf inactive
Cc1cccc(NC(=O)c2c(O)c3ccccc3n(C)c2=O)c1	ssDAF12 agonist 1.1, hcDAF-12 act 7.5 | LXR ag inactive | hcDAF12 conf 12
COCC(=O)Nc1ccc2c(c1)C(=O)N(C)[C@@H]1CC[C@@H](CC(=O)OC)O[C@H]1CO2	none (no result: FXN GAA850 act, DAX1 inh-2)
O=[N+]([O-])c1ccc(-c2ccc(S(=O)(=O)N3CCOCC3)cc2)cc1	DAX1 inh-2 4.5, hcDAF-12 act 6.6 | LXR ag inactive | hcDAF12 conf inactive
COC(=O)/C(=C\c1c[nH]c2ccccc12)NC(C)=O	none
O=C(c1cc(COc2cccc(C(F)(F)F)c2)on1)N1CCCC1	none
O=C(CN1C(=O)C2(OCCCO2)c2ccccc21)NCc1ccccc1Cl	none (no result: FXN GAA850 act, DAX1 inh-2)
COC(=O)C1=CC(=O)C=C(OC)[C@@]12Oc1cc(C)cc(OC)c1C2=O	none (no result: FXN GAA850 act, DAX1 inh-2)
Cc1ccc(C(=O)N/C(=C\c2ccc(-c3ccccc3[N+](=O)[O-])o2)C(=O)NCCCN2CCOCC2)cc1	hcDAF-12 act 7.3 | LXR ag inactive | hcDAF12 conf inactive
CCOC(=O)c1sc(NC(=O)c2ccc3ncsc3c2)nc1C	none
O=C(C1=C(O)C(=O)N(CCN2CCOCC2)C1c1cccc(F)c1)c1cc2ccccc2o1 (configuration not stated)	hcDAF-12 act 8.3 | LXR ag inactive | hcDAF12 conf inactive
COc1cccc2c1SCc1ccccc1C2CC(N)=O (configuration not stated)	hcDAF-12 act 6.8 | LXR ag inactive | hcDAF12 conf inactive
N/C(=N\OC(=O)COc1ccc(Br)cc1Cl)c1ccccn1	DAX1 inh-1 4.2, hcDAF-12 act 9.8 | LXR ag inactive | hcDAF12 conf 7.6
Cc1c(C(=O)Nc2nccs2)oc2ccc(Br)cc12	ssDAF12 agonist 2.3, DAX1 inh-1 4.1, hcDAF-12 act 9.2 | LXR ag inactive | hcDAF12 conf 13
CC(C)N1CCC1(C)C(=O)Nc1cc(-c2ccccc2)nn1C (configuration not stated)	none (no result: DAX1 inh-2)
CC(=O)Nc1c(C(=O)Nc2ccc3c(c2)OCO3)oc2ccccc12	hcDAF-12 act 7.6 | LXR ag inactive | hcDAF12 conf 6.8
CC(C)NC(=O)N[C@H]1C[C@@H]2O[C@@H](CO)CC[C@@H]2O[C@@H]1CCc1ccc(-c2ccccc2F)cc1	none (no result: FXN GAA850 act, DAX1 inh-2)
COc1cccc(C2c3[nH]c4ccccc4c3C[C@H]3C(=O)N(c4ccccc4C(=O)N4CCCC4C(=O)O)C(=O)N23)c1 (some centres not stated)	hcDAF-12 act 12.3 | LXR ag inactive | hcDAF12 conf inactive
CCOC(=O)C(C)(C)Sc1nc2c(cnn2-c2ccc(F)cc2)c(=O)[nH]1	none
Cn1nc(NC(=O)C(F)(F)F)c2nccnc21	none
Cc1cccnc1NC(=O)c1cccc(S(=O)(=O)N2CCCC2)c1	hcDAF-12 act 7.0 | LXR ag inactive | hcDAF12 conf inactive
CC(/C=N\NC(=O)CSc1nnc(-c2ccc(Br)cc2)n1-c1ccccc1)=C\c1ccco1	none (no result: FXN GAA850 act, DAX1 inh-2)
COc1n[nH]c(C(=O)Nc2nc3ccccc3s2)c1[N+](=O)[O-]	hcDAF-12 act 8.0 | LXR ag inactive | hcDAF12 conf 6.1
CCC(C)(C)C1CCc2c(sc(NC(=O)c3ccoc3C)c2C(N)=O)C1 (configuration not stated)	none
COc1ccc(NC(=O)CSc2nnc(-c3n[nH]c4c3CCC4)n2N)cc1OC	none (no result: FXN GAA850 act, DAX1 inh-2)
Cc1ccc(C(=O)Cn2c(=N)n(N)c3ccccc32)cc1	ssDAF12 agonist 1.6, DAX1 inh-2 4.6, hcDAF-12 act 7.5 | LXR ag inactive | hcDAF12 conf inactive
Cc1ccc(S(=O)(=O)SCCCSS(=O)(=O)c2ccc(C)cc2)cc1	none
CCOC(=O)c1c(C)oc2c1c1c(c3ccccc32)OCN(CCCC(=O)O)C1	ssDAF12 agonist 1.2, DAX1 inh-2 5.0, hcDAF-12 act 8.9 | LXR ag inactive | hcDAF12 conf 12
CCC(=O)Oc1ccc2oc(=O)cc(C)c2c1	none
CCCCON1C(=O)c2cccc3cccc(c23)C1=O	hcDAF-12 act 9.6 | LXR ag inactive | hcDAF12 conf 7.4
CC(C)c1[nH]nc2c1C(C(C)C)C(C#N)=C(N)O2 (configuration not stated)	ssDAF12 agonist 1.3, hcDAF-12 act 6.9 | LXR ag inactive | hcDAF12 conf 7.8
